Activity (protection/inhibition) data for 3 molecules are collected here from PubChem BioAssay AID651871 (Sanford-Burnham Center for Chemical Genomics, 2012).

Each structure is given as a SMILES string.

For the experiment, the system named is HL-1. Briefly: protection of cardiomyocytes from stress damage, SAR follow-up, cell-based, panel, H9c2 and HL-1, ATP luminescence, set 2 (AID 651871).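 Further: cells exposed to stressor for 2 h before ATP readout; reference of the scale not given here.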 Particulars: H9c2/HL-1 cardiomyocytes, 2-deoxyglucose stress, with 2-deoxyglucose, run 15, at 79 µM (top of the series).
As for `CCOC(=O)c1cccc(NC(=O)CNC(=O)c2cc(-c3cc(OC)c(OC)c(OC)c3)nc3ccccc23)c1`, the activity (protection/inhibition) came to 87.5%.

Regarding `COc1ccc2c(c1OC)C(=O)N1c3ccccc3C(=O)N(Cc3cccc(Cl)c3Cl)C21` (stereo not drawn), the activity (protection/inhibition) was -12.5%.

For `COc1ccc2nc(-c3cc(OC)c(OC)c(OC)c3)cc(C(=O)NCC(=O)Nc3ccc(C(C)=O)cc3)c2c1`, the activity (protection/inhibition) came to 56%.
